Measured values: PubChem BioAssay AID651650 (Sanford-Burnham Center for Chemical Genomics, 2012)

The compounds below were run against Neuropilin-1 (Homo sapiens) (UniProt O14786) (assay: blockers of CendR peptide binding to NRP-1 – biochemical, FP and AlphaScreen panel, dose response (AID 651650)). Conditions: NRP-1 b1b2 / RPARPAR peptide binding, FP or AlphaScreen; run 1, at 100 µM (top of the series).
Sequence of Neuropilin-1 (Homo sapiens) (O14786 whole entry, looked up): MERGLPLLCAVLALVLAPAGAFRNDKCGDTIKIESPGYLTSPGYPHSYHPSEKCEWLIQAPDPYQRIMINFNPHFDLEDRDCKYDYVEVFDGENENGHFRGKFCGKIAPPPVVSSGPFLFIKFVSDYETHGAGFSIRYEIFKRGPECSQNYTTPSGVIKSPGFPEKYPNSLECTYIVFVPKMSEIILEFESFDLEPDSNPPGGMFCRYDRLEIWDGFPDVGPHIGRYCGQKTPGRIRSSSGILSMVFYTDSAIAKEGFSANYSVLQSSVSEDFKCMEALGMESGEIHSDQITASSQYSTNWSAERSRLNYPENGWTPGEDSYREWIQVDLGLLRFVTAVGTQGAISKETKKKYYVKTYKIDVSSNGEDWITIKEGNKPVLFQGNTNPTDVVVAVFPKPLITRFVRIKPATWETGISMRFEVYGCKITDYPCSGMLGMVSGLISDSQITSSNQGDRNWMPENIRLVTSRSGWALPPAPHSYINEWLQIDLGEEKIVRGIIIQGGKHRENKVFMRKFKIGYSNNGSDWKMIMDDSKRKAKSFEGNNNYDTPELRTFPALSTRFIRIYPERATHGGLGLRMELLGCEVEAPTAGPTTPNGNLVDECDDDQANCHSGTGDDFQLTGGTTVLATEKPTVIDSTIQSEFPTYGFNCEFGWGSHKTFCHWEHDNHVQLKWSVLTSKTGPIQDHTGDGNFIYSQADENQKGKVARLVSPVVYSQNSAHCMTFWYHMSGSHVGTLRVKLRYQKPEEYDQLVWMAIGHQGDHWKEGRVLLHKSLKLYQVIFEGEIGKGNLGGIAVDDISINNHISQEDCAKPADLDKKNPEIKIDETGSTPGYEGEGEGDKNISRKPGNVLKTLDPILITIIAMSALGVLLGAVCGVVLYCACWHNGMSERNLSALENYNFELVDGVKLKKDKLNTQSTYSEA
`COc1ccc(/C=N/NC(=O)c2nn(-c3ccc(Cl)cc3)c(=O)c3c(N)scc23)cc1` showed an inhibition of 17.8%.
`O=C(O)c1ccccc1SCC(=O)N1CCCCC1` gave an inhibition of 52.9%.
`O=c1c2ccccc2nc2n1C(CSc1ccc(F)cc1)CS2` (stereo not drawn) was tested, and the inhibition was 101%.
`Cc1cnc(C(=O)OCC(=O)Nc2sc3c(c2C#N)CCC3)cn1` showed an inhibition of 44.2%.
`CCOC(=O)CNc1ccc2c(c1)OCO2` showed an inhibition of 82.2%.
For `CCOC(=O)c1cnc(-c2ccccc2)nc1Oc1ccc(OC)cc1`, the inhibition was 99.5%.
With `CC(C)(C)OC(=O)N1CCN(C(=O)c2[nH]cnc2C(=O)NCc2ccccc2)CC1` the inhibition was 34.4%.
Work on `CC(C)Cc1ccc(C(C)C(=O)Nc2ccc(O)cc2)cc1` (stereo not drawn) yielded an inhibition of 34.6%.
`O=C1c2cc([N+](=O)[O-])cc3cc([N+](=O)[O-])cc(c23)C(=O)N1c1ccccn1` gave an inhibition of 17.2%.
`Cc1cccc(NS(=O)(=O)c2cccs2)c1` gave an inhibition of 44.9%.
`O=[N+]([O-])c1ccc(Cc2ccncc2)cc1` showed an inhibition of 15.9%.
`c1ccc2c(CNc3ccc(CNc4ncn[nH]4)cc3)cccc2c1` showed an inhibition of 25.6%.
Compound `Cc1cccc(NC(=O)c2ccc(OCc3c(C)noc3C)cc2)c1` has an inhibition of 93.6%.
In the case of `NC(=O)C1CCN(c2nc(-c3ccc4occc(=O)c4c3)cs2)CC1`, the inhibition is reported as 53.3%.
Work on `CCCCCc1c(-c2cccc(Cl)c2)ncn1CCc1ccccc1OC` yielded an inhibition of 51.8%.
In the case of `CCNC(=O)C1(C)CCCN(C(=O)c2nc(C)oc2C)C1` (stereo not drawn), the inhibition is reported as 20.1%.
Compound `Cc1nc(Nc2ccc(S(N)(=O)=O)cc2)oc1C` has an inhibition of 60.3%.
`CCCN=C1N/C(=C\c2ccco2)C(=O)N1c1ccccc1` was tested, and the inhibition was 3.93%.
Work on `CCC1=C(OC(=O)N(CC)CC)N2C(=O)OC(=NCC(=O)OC)[C@]2(Cc2ccccc2)[C@H]2C1=CC[C@H]1C(=O)N(CC(=O)OC)C(=O)[C@H]12` yielded an inhibition of 70.2%.
`Cn1cccc1C1Nc2ccccc2NC2=C1C(=O)CC(C)(C)C2` (stereo not drawn) gave an inhibition of 12.9%.
In the case of `CC(NCCOCCOc1ccccc1)c1ccccc1` (stereo not drawn), the inhibition is reported as 39.6%.
In the case of `Cc1cccc(N(CC(=O)NC2CCCC2)C(=O)CS(=O)CC(=O)Nc2ccc3c(c2)OCO3)c1C` (stereo not drawn), the inhibition is reported as 49%.
In the case of `COC(=O)N[C@@H]1C[C@H]2[C@@H]3CC[C@H]4C[C@@H](OC)CC[C@]4(C)[C@H]3CC[C@]12C`, the inhibition is reported as 57.8%.
`COc1ccc(-c2cc(C)no2)cc1S(=O)(=O)NCc1cccc(C)c1` showed an inhibition of 23.2%.
With `CCOCCCNC(=O)C(c1ccc(C)cc1)N(Cc1cccs1)C(=O)c1ccccc1O` (stereo not drawn) the inhibition was 24.4%.
In the case of `NC(=O)CC[C@H](NC(=O)c1ccc(F)cc1)C(=O)N1CCN(Cc2ccc3c(c2)OCO3)CC1`, the inhibition is reported as 28.6%.
Work on `O=C1CCCN1CCCNc1nc(NCc2cccs2)nc2ccsc12` yielded an inhibition of 81.3%.
In the case of `COc1cccc(NC(=O)CSc2nc(O)c(C)c(=O)n2-c2ccc(C)cc2)c1`, the inhibition is reported as 84.9%.
`O=C(COC(=O)C1CC(=O)N(Cc2ccccc2)C1)Nc1ccccc1F` (stereo not drawn) showed an inhibition of 56.9%.
`O=C1CSC(c2cn(-c3ccccc3)nc2-c2cccs2)N1CC1CCCO1` (stereo not drawn) showed an inhibition of 73.3%.
With `CC(=NN(Cc1ccccc1)c1ccccc1)c1ccccc1` the inhibition was 87.9%.
With `C#CCCOC(=O)N1C2=NC(C(=O)OC)=C(C(=O)OC)[C@@H]3N(C)c4ccccc4[C@]23C[C@H]1CO` the inhibition was 74.8%.
Compound `CC#CCN(Cc1ccco1)C(=O)C1CCC(=O)N(Cc2ccccc2F)C1` (stereo not drawn) has an inhibition of 24.4%.
For `Cc1ccc(NC(=O)c2ccc3c(c2)S(=O)(=O)c2ccccc2C3=O)cc1S(=O)(=O)N1CCOCC1`, the inhibition was 26.3%.
`CCOc1ccccc1C1CC(=O)NC2=C1C(=O)CC(C)(C)C2` (stereo not drawn) gave an inhibition of 32%.
`O=C(Cc1ccc(F)cc1)N1CCN=C1SCc1ccc([N+](=O)[O-])cc1` showed an inhibition of 18.7%.
`CC(C)(C)N(NC(=O)Nc1ccc(Cl)cc1)C(=O)c1ccccc1` showed an inhibition of 48.3%.
Work on `COc1ccc(C(O)c2nc(-c3ccc4ccccc4c3)cs2)cc1` (stereo not drawn) yielded an inhibition of 26.1%.
